Test results taken from the supplement of paper PMC10646978.
± gives the standard deviation.

Experiments:
Settings in all cases: modulator concentration 10 µM
[1] = test system: RAW-Dual (murine macrophage reporter line); test: NF-kB reporter (SEAP) activity fold change vs agonist alone; higher = enhanced NF-kB activity
Outline: (§1)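 RAW-Dual murine macrophage reporter cells were plated at 50 000 per well in 384-well plates, pin-transferred compound to 10 μM final, and pre-incubated for 1 hour at 37 °C before a PRR agonist was added and the cells incubated overnight. NF-κB activity was read from supernatant SEAP with QUANTI-Blue at 620 nm absorbance, and IRF activity from Lucia luciferase with QUANTI-Luc by luminescence. Each signal was expressed as fold change by dividing by the mean agonist-only control on the same plate. Two replicate plates were averaged, with errors obtained by propagation.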

[2] = test system: RAW-Dual (murine macrophage reporter line); test: IRF reporter (Lucia luciferase) activity fold change vs agonist alone; higher = enhanced IRF activity
Outline: as §1

[3] = test system: RAW-Dual (murine macrophage reporter line); test: viability score (confluency relative to resting cells, overnight) (fraction); higher = more viable, active = viable (0.7 or more)
Outline: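 RAW-Dual macrophages in 384-well plates were treated overnight with compound at 10 μM final. IncuCyte imaging recorded confluency, and IncuCyte software built two confluency masks across every imaged well. The viability score expresses confluency relative to resting cells and was judged against a cutoff, which a compound met only if both masks exceeded 70% of resting cells.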

[4] = agonist: CpG ODN 1826 0.5 ug/mL

Compound | NF-kB reporter [1, 4] | NF-kB reporter ([1]; agonist: LPS 0.1 ug/mL) | NF-kB reporter ([1]; agonist: MPLA […]) | IRF reporter ([2]; agonist: 3'3'-cGAMP 10 ug/mL) | IRF reporter ([2]; agonist: LPS 0.1 ug/mL) | IRF reporter ([2]; agonist: MPLA […]) | viability score [3]
COc1ccc(OC)c(Nc2nc(-c3c(C)nc4sccn34)cs2)c1 | 0.853 ± 0.073 | 0.961 ± 0.1 | 1.21 ± 0.13 | 0.925 ± 0.046 | 1.43 ± 0.094 | 1.75 ± 0.15 | 1.01 (active)
CC(C)NCC(O)COc1cccc2ccccc12.Cl (stereo unspecified) | 0.858 ± 0.12 | 1.05 ± 0.13 | 1.03 ± 0.06 | 0.66 ± 0.051 | 1.21 ± 0.22 | 1.12 ± 0.29 | 0.984 (active)
O=C(NCc1cccc(Oc2ccccn2)c1)C1c2ccccc2Oc2ccccc21 | 0.52 ± 0.041 | 1.12 ± 0.088 | 0.883 ± 0.039 | 0.801 ± 0.077 | 1.01 ± 0.12 | 1.11 ± 0.27 | 0.992 (active)
O=C(Cn1cc(S(=O)(=O)c2ccc(F)cc2)c2ccccc21)N1CCCCCC1 | 0.825 ± 0.12 | 0.902 ± 0.073 | 1.02 ± 0.055 | 0.847 ± 0.071 | 1.2 ± 0.19 | 1.3 ± 0.48 | 0.972 (active)
Cc1cc(C)nc(NS(=O)(=O)c2ccc(NC(=O)C=Cc3cccc4ccccc34)cc2)n1 | 1.14 ± 0.091 | 1.14 ± 0.083 | 1.17 ± 0.091 | 0.248 ± 0.026 | 1.21 ± 0.12 | 1.04 ± 0.17 | 0.956 (active)
Cc1[nH]nc(-c2ccc(OCc3ccccc3)c(C)c2O)c1-c1cnn(-c2ccccc2)c1 | 0.892 ± 0.073 | 1.1 ± 0.077 | 0.784 ± 0.049 | 0.95 ± 0.026 | 1.58 ± 0.19 | 1.11 ± 0.095 | 1.01 (active)
CS(=O)(=O)N(CC(=O)Nc1ccccc1Cl)c1ccc(Cl)c(C(F)(F)F)c1 | 0.753 ± 0.067 | 1.08 ± 0.062 | 0.874 ± 0.052 | 1.52 ± 0.11 | 1.35 ± 0.14 | 1.25 ± 0.2 | 0.961 (active)
CC(NC(=O)c1nc2ccccc2[nH]1)c1ccc(Br)cc1 (stereo unspecified) | 1.07 ± 0.11 | 0.938 ± 0.061 | 0.985 ± 0.047 | 1 ± 0.14 | 1 ± 0.073 | 1.13 ± 0.19 | 1 (active)
CCc1ccc(CCOc2ccc(CC3SC(=O)NC3=O)cc2)nc1.Cl (stereo unspecified) | 1.34 ± 0.27 | 1.04 ± 0.12 | 0.983 ± 0.062 | 0.736 ± 0.028 | 1.22 ± 0.18 | 1.19 ± 0.097 | 0.997 (active)
COc1cc(C=NNC(=O)c2ccc(OC)c(OC)c2)ccc1O | 0.788 ± 0.32 | 0.838 ± 0.098 | 0.831 ± 0.066 | 0.83 ± 0.022 | 0.938 ± 0.15 | 1.15 ± 0.15 | 0.996 (active)
CN1C(=O)C(=NNC(=O)COc2cccc(Br)c2)c2ccccc21 | 0.895 ± 0.06 | 0.978 ± 0.082 | 0.896 ± 0.054 | 0.954 ± 0.033 | 1.48 ± 0.16 | 1.16 ± 0.12 | 1.01 (active)
COC(=O)c1ccc(CN2CCc3ccccc3C2)cc1 | 0.82 ± 0.089 | 1.17 ± 0.08 | 1.3 ± 0.059 | 0.832 ± 0.052 | 0.974 ± 0.1 | 1.5 ± 0.36 | 0.938 (active)
C=CCN1C(=O)C(=C2C(=O)N(Cc3ccccc3F)c3ccccc32)SC1=S | 1.09 ± 0.1 | 1.02 ± 0.079 | 1.01 ± 0.062 | 0.904 ± 0.039 | 1.37 ± 0.18 | 1.13 ± 0.19 | 1.01 (active)
C#Cc1cccc(Nc2ncnc3cc(OCCOC)c(OCCOC)cc23)c1.Cl | 0.511 ± 0.11 | 0.348 ± 0.047 | 0.233 ± 0.014 | 0.292 ± 0.03 | 0.143 ± 0.039 | 0.0986 ± 0.027 | 0.853 (active)
O=c1[nH]c2ccccc2n1CCN1CCN(c2cccc(C(F)(F)F)c2)CC1 | 0.278 ± 0.037 | 0.403 ± 0.097 | 0.448 ± 0.028 | 0.953 ± 0.034 | 1.24 ± 0.34 | 1.51 ± 0.2 | 0.915 (active)
O=c1cc(O)nc(SCc2c(F)c(F)c(F)c(F)c2F)[nH]1 | 1.01 ± 0.08 | 0.913 ± 0.07 | 1.05 ± 0.049 | 0.646 ± 0.066 | 1.01 ± 0.1 | 1.03 ± 0.21 | 1 (active)
CCCCCCCC(=O)N[C@H](CN1CCCC1)[C@H](O)c1ccc2c(c1)OCCO2 | 0.989 ± 0.097 | 1.03 ± 0.067 | 1.21 ± 0.026 | 0.853 ± 0.047 | 1.03 ± 0.15 | 1.2 ± 0.11 | 0.968 (active)
COCc1cc(C)nc2sc(C(=O)c3cccc([N+](=O)[O-])c3)c(N)c12 | 0.804 ± 0.063 | 0.719 ± 0.034 | 0.78 ± 0.29 | 0.943 ± 0.043 | 1.36 ± 0.12 | 1.53 ± 0.14 | 1.01 (active)
